The results in this text go back to PubChem BioAssay (Tox21).

Inconclusive results are not listed. Activity calls are given as the source filed them. Calls follow the shape of the dose curve; as a rule, active = well fitted curve in the direction sought with a large enough effect in the repeat runs; inconclusive = weak or mixed curves; inactive = no such curve, though single readings can be large; an effect the other way counts as inactive or inconclusive.
% is scaled to controls: 0 for no effect and ±100 for the full control effect; potency is read from the fitted curve at half-maximal effect.

The first assay can be described thus: A CellTox Green Cytotoxicity Assay to monitor cytotoxicity in HepG2 cells - 32 hour (AID 1224883). Also: nearly all actives have a fitted effect of over 50% in size. The following applies: CellTox Green fluorescence; series mostly up to 76.8 µM; cytotoxicity increase: at the top concentration. Put shortly: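 Using 1536-well format, dye-containing HepG2 suspension was seeded, allowed 5 h at 37 C/5% CO2, dosed by pintool with compounds, positive and negative controls, and imaged for fluorescence across 40 h.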
With `CC(=O)OCCC(C)CC(C)(C)C` (centres undefined), the “cytotoxicity increase” value is -6.57% (inactive).
Same read-out and setting: under `ClC1=C(Cl)C1(Cl)Cl` stands -0.802% (inactive); under `O=C(O)CN1C(=O)c2cccc3cccc(c23)C1=O`, -8% [at 35.3 µM] (inactive).
In the case of `CCCCCCCC/C=C\CCCCCCCC(=O)OCCO`, the “cytotoxicity increase” value is 3.71% (inactive).
Consider `CS(=O)(=O)c1ccc([C@@H](C[C@H]2CCC(=O)C2)C(=O)Nc2cnccn2)cc1Cl`, for which the “cytotoxicity increase” value was -15.7% (inactive).
As to `Cc1ccc2nc(N)[nH]c(=O)c2c1Sc1ccncc1`, the “cytotoxicity increase” value is -12.8% [at 35.3 µM] (inactive).
Regarding `CC(C)Cc1ccc(CC(=O)O)cc1`, the Potency was 19 µM (active).
`COc1cc(NCc2ccc3nc(N)nc(N)c3c2C)cc(OC)c1OC`: the “cytotoxicity increase” value is -7.25% [at 35.3 µM] (inactive).
For `O=[N+]([O-])C1(Br)COCOC1`, the Potency is 49 µM (active).
As for `CCCCCCCCCCCCCCCCCC(=O)OCC(CC)CCCC` (centres undefined), the “cytotoxicity increase” value is -14.2% (inactive).
`CC12CC3CC(C)(C1)CC(N)(C3)C2`: the “cytotoxicity increase” value was -1.75% [at 35.3 µM] (inactive).
Turning to `CC/C=C\C/C=C\C/C=C\CCCCCCCC(=O)OCC`, the “cytotoxicity increase” value was 0.128% (inactive).
`CN1CCCN(C(c2ccccc2)c2ccc(Cl)cc2)CC1` (centres undefined): the Potency was 21.3 µM (active).
`O=C(O)c1cccc(C[C@@H]2COc3ccc(OCc4nc5cc(F)ccc5s4)cc3[C@@H]2O)c1`: the “cytotoxicity increase” value is 0.462% (inactive).
Take `Cc1ccc(N(CCO)CCO)cc1`: the “cytotoxicity increase” value was -12.4% (inactive).
As for `CC1CCC(C(C)CS)CC1S` (centres undefined), the “cytotoxicity increase” value was 1.07% (inactive).
With `COC(=O)CC(C(C)=O)C(=O)OC` (centres undefined), the “cytotoxicity increase” value was -13% (inactive).
For the compound `O[C@@H](CNC[C@H](O)[C@H]1CCc2cc(F)ccc2O1)[C@@H]1CCc2cc(F)ccc2O1`, the Potency is 10.7 µM (active).
Turning to `Cc1c[nH]c2ccccc12`, the “cytotoxicity increase” value is 0.609% [at 35.3 µM] (inactive).
As for `COc1ccc(C)cc1`, the “cytotoxicity increase” value was -1.89% (inactive).
For `Cc1ccc2c(c1[N+](=O)[O-])C(=O)c1ccccc1C2=O`, the “cytotoxicity increase” value was 9.18% [at 35.3 µM] (inactive).
Turning to `CC(C)(C)NCC(O)COc1cccc2c1C[C@H](O)[C@H](O)C2` (some centres undefined), the “cytotoxicity increase” value is -4.29% [at 35.3 µM] (inactive).
Turning to `CC(=O)OCC(=O)[C@@]1(OC(C)=O)[C@@H](C)C[C@H]2[C@@H]3C[C@H](F)C4=CC(=O)C=C[C@]4(C)[C@@]3(F)[C@@H](O)C[C@@]21C`, the “cytotoxicity increase” value was -13.9% [at 35.3 µM] (inactive).
Consider `O=C(O)c1cc(Cl)cc(Cl)c1O`, for which the “cytotoxicity increase” value is -7.66% (inactive).
Turning to `CCOC(=O)Oc1ccc(CCNC(=O)[C@H](CCSC)NC(C)=O)cc1OC(=O)OCC`, the “cytotoxicity increase” value is -1.66% [at 35.3 µM] (inactive).
Regarding `CCN(Cc1cccc(S(=O)(=O)O)c1)c1ccc(C(=C2C=CC(=[N+](CC)Cc3cccc(S(=O)(=O)O)c3)C=C2)c2ccc(O)cc2S(=O)(=O)[O-])cc1`, the “cytotoxicity increase” value was -12.9% [at 35.3 µM] (inactive).
For the compound `CCC(Cl)CC(Cl)C(Cl)C(Cl)C(Cl)C(C)Cl` (centres undefined), the cytotoxicity increase is 1.37% [at 15.8 µM] (inactive).
With `COC(CC(C)CCCC(C)(C)O)OC` (centres undefined), the “cytotoxicity increase” value is -6.95% (inactive).
As to `Oc1cccc2[nH]ccc12`, the “cytotoxicity increase” value was 0.672% [at 35.3 µM] (inactive).
In the case of `CCN(CC)CC(=O)Nc1c(C)cccc1C(=O)OC`, the “cytotoxicity increase” value was -7.15% [at 35.3 µM] (inactive).
Regarding `CCN(CC)CCNC(=O)c1cc(Cl)c(N)cc1OC`, the “cytotoxicity increase” value is 0.844% [at 35.3 µM] (inactive).
As to `CCCCOC(=O)CCCCC(=O)OCCCC`, the “cytotoxicity increase” value is -4.54% (inactive).
As for `CN(C)CC/C=C1\c2ccccc2Sc2ccc(Cl)cc21`, the Potency is 21.3 µM (active).
Turning to `CCN(CC)c1cccc(O)c1`, the “cytotoxicity increase” value was -3.18% (inactive).
Turning to `O=C(c1ccccc1)C1CCC1`, the Potency is 38.9 µM (active).

Another assay can be described thus: A CellTox Green Cytotoxicity Assay to monitor cytotoxicity in HEK293 cells - 8 hour (AID 1224884). Also: nearly all actives have a fitted effect of over 35% in size. The following applies: CellTox Green fluorescence; series mostly up to 76.8 µM; cytotoxicity increase: at the top concentration. Put shortly: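 Fluorescence intensity, read at 0, 8, 16, 24, 32 and 40 h of compound treatment, reflected dye binding to DNA of dead HEK293 cells; compounds (23 nL, DMSO) were added 5 h after plating cells with reagent.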
`ClC1=C(Cl)C1(Cl)Cl`: the “cytotoxicity increase” value was -7.35% (inactive).
`O=C(O)CN1C(=O)c2cccc3cccc(c23)C1=O`: the “cytotoxicity increase” value was 1.78% [at 35.3 µM] (inactive).
With `CCCCCCCC/C=C\CCCCCCCC(=O)OCCO`, the “cytotoxicity increase” value was 0.737% (inactive).
On the same count and under the same terms, next, `CS(=O)(=O)c1ccc([C@@H](C[C@H]2CCC(=O)C2)C(=O)Nc2cnccn2)cc1Cl`: -13.7% (inactive).
Turning to `Cc1ccc2nc(N)[nH]c(=O)c2c1Sc1ccncc1`, the “cytotoxicity increase” value is -2.21% [at 35.3 µM] (inactive).
As to `CC(C)Cc1ccc(CC(=O)O)cc1`, the Potency was 9.52 µM (active).
In the case of `CCCCCCCCCCCCCCCCCC(=O)OCC(CC)CCCC` (centres undefined), the “cytotoxicity increase” value is -6.57% (inactive).
The same measure, in the same setting: under `CC12CC3CC(C)(C1)CC(N)(C3)C2` stands 3.3% [at 35.3 µM] (inactive).
With `CC/C=C\C/C=C\C/C=C\CCCCCCCC(=O)OCC`, the “cytotoxicity increase” value was -10.3% (inactive).
On the same count and under the same terms, under `CN1CCCN(C(c2ccccc2)c2ccc(Cl)cc2)CC1` (centres undefined) stands 20.4% [at 35.3 µM] (inactive); under `O=C(O)c1cccc(C[C@@H]2COc3ccc(OCc4nc5cc(F)ccc5s4)cc3[C@@H]2O)c1`, 3.93% (inactive); under `Cc1ccc(N(CCO)CCO)cc1`, 3.54% (inactive).
Regarding `COC(=O)CC(C(C)=O)C(=O)OC` (centres undefined), the “cytotoxicity increase” value is -13.7% (inactive).
As for `c1ccc(CCCc2ccncc2)cc1`, the “cytotoxicity increase” value is 18.8% (inactive).
As for `O[C@@H](CNC[C@H](O)[C@H]1CCc2cc(F)ccc2O1)[C@@H]1CCc2cc(F)ccc2O1`, the Potency was 23.9 µM (active).
In the case of `Cc1c[nH]c2ccccc12`, the “cytotoxicity increase” value is 9.73% [at 35.3 µM] (inactive).
As to `COc1ccc(C)cc1`, the “cytotoxicity increase” value was 1.72% (inactive).
As to `COc1ccc(/C=C/C(=O)c2ccc(OC)cc2OC)cc1`, the “cytotoxicity increase” value is -3.34% [at 35.3 µM] (inactive).
For the compound `Cc1ccc2c(c1[N+](=O)[O-])C(=O)c1ccccc1C2=O`, the “cytotoxicity increase” value is 3.61% [at 35.3 µM] (inactive).
With `CC(C)(C)NCC(O)COc1cccc2c1C[C@H](O)[C@H](O)C2` (some centres undefined), the “cytotoxicity increase” value was -6.01% [at 35.3 µM] (inactive).
`O=C(O)c1cc(Cl)cc(Cl)c1O`: the “cytotoxicity increase” value is -1.82% (inactive).
The same measure, in the same setting: next, `CC(C)COC(=O)c1ccc(O)cc1`: 24.9% (inactive).
On the same count and under the same terms, under `CCN(CC)CCNC(=O)c1cc(Cl)c(N)cc1OC` stands 0.562% [at 35.3 µM] (inactive).
Consider `CCCCOC(=O)CCCCC(=O)OCCCC`, for which the “cytotoxicity increase” value was 9.68% (inactive).
As to `CCN(CC)c1cccc(O)c1`, the “cytotoxicity increase” value was 0.877% (inactive).
Regarding `CC1=CC[C@@]23C[C@@H]1C(C)(C)[C@@H]2CC[C@H]3C`, the “cytotoxicity increase” value is 11.4% (inactive).
With `O=C(c1ccccc1)C1CCC1`, the Potency was 38.9 µM (active).

The nature of the next assay: qHTS RealTime-Glo MT Cell Viability Assay in HepG2 cells - 16 hour (AID 1224885). Also: nearly all actives have a fitted effect of over 50% in size. To be noted: RealTime-Glo luminescence; series mostly up to 76.8 µM; activity change, negative = cytotoxic: at the top concentration. Put shortly: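 Compound treatment began 5 h after plating HepG2 cells (600/well) with NanoLuc luciferase and prosubstrate. Plates stayed at 37 C for 40 h; luminescence was captured at six time points, 0 h through 40 h.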
(Quantitative high-throughput screening tests each substance at several concentrations.)
As to `CC(=O)OCCC(C)CC(C)(C)C` (centres undefined), the “activity change, negative = cytotoxic” value was 0.103% (inactive).
On the same count and under the same terms, next, `ClC1=C(Cl)C1(Cl)Cl`: 0.0459% (inactive); `CCCCCCCC/C=C\CCCCCCCC(=O)OCCO`: 21.4% (inactive); `CC(C)Cc1ccc(CC(=O)O)cc1`: 6.47% [at 35.3 µM] (inactive).
`COc1cc(NCc2ccc3nc(N)nc(N)c3c2C)cc(OC)c1OC`: the “activity change, negative = cytotoxic” value is -4.88% [at 35.3 µM] (inactive).
On to `O=[N+]([O-])C1(Br)COCOC1`, for which the Potency was 49 µM (active).
For `CCCCCCCCCCCCCCCCCC(=O)OCC(CC)CCCC` (centres undefined), the “activity change, negative = cytotoxic” value was 0.114% (inactive).
On the same count and under the same terms, under `CC12CC3CC(C)(C1)CC(N)(C3)C2` stands 0.249% [at 35.3 µM] (inactive); under `CC/C=C\C/C=C\C/C=C\CCCCCCCC(=O)OCC`, -0.343% (inactive).
As to `Cc1ccc(N(CCO)CCO)cc1`, the “activity change, negative = cytotoxic” value is 0.436% (inactive).
For `CC1CCC(C(C)CS)CC1S` (centres undefined), the “activity change, negative = cytotoxic” value is -1.99% (inactive).
In the case of `COC(=O)CC(C(C)=O)C(=O)OC` (centres undefined), the “activity change, negative = cytotoxic” value was 0.206% (inactive).
Consider `c1ccc(CCCc2ccncc2)cc1`, for which the “activity change, negative = cytotoxic” value is -13.4% (inactive).
On to `O[C@@H](CNC[C@H](O)[C@H]1CCc2cc(F)ccc2O1)[C@@H]1CCc2cc(F)ccc2O1`, for which the Potency is 21.3 µM (active).
Take `Cc1c[nH]c2ccccc12`: the “activity change, negative = cytotoxic” value is 6.78% [at 35.3 µM] (inactive).
For `COc1ccc(C)cc1`, the “activity change, negative = cytotoxic” value is 1.83% (inactive).
With `COc1ccc(/C=C/C(=O)c2ccc(OC)cc2OC)cc1`, the “activity change, negative = cytotoxic” value was -12.4% [at 35.3 µM] (inactive).
Still for that read-out and setting: under `CC(C)(C)NCC(O)COc1cccc2c1C[C@H](O)[C@H](O)C2` (some centres undefined) stands -0.397% [at 35.3 µM] (inactive); under `CC(=O)OCC(=O)[C@@]1(OC(C)=O)[C@@H](C)C[C@H]2[C@@H]3C[C@H](F)C4=CC(=O)C=C[C@]4(C)[C@@]3(F)[C@@H](O)C[C@@]21C`, -9.33% [at 35.3 µM] (inactive).
As for `O=C(O)c1cc(Cl)cc(Cl)c1O`, the “activity change, negative = cytotoxic” value was -4.19% (inactive).
Same read-out and setting: next, `CCOC(=O)Oc1ccc(CCNC(=O)[C@H](CCSC)NC(C)=O)cc1OC(=O)OCC`: 0.0739% [at 35.3 µM] (inactive).
In the case of `CC(C)COC(=O)c1ccc(O)cc1`, the “activity change, negative = cytotoxic” value is -8.15% (inactive).
In the case of `CCN(Cc1cccc(S(=O)(=O)O)c1)c1ccc(C(=C2C=CC(=[N+](CC)Cc3cccc(S(=O)(=O)O)c3)C=C2)c2ccc(O)cc2S(=O)(=O)[O-])cc1`, the “activity change, negative = cytotoxic” value was -10.7% [at 35.3 µM] (inactive).
Same read-out and setting: next, `CCC(Cl)CC(Cl)C(Cl)C(Cl)C(Cl)C(C)Cl` (centres undefined): -2.19% [at 15.8 µM] (inactive); `COC(CC(C)CCCC(C)(C)O)OC` (centres undefined): -0.869% (inactive).
Turning to `Oc1cccc2[nH]ccc12`, the “activity change, negative = cytotoxic” value is 1.7% [at 35.3 µM] (inactive).
Turning to `CCN(CC)CC(=O)Nc1c(C)cccc1C(=O)OC`, the “activity change, negative = cytotoxic” value was -3.08% [at 35.3 µM] (inactive).
Still for that read-out and setting: next, `CCN(CC)CCNC(=O)c1cc(Cl)c(N)cc1OC`: 2.71% [at 35.3 µM] (inactive); `CCCCOC(=O)CCCCC(=O)OCCCC`: -8.46% (inactive).
On to `CN(C)CC/C=C1\c2ccccc2Sc2ccc(Cl)cc21`, for which the Potency is 23.9 µM (active).
Turning to `CCN(CC)c1cccc(O)c1`, the “activity change, negative = cytotoxic” value is 1.9% (inactive).
With `O=C(c1ccccc1)C1CCC1`, the “activity change, negative = cytotoxic” value was 1.13% (inactive).
